Assay outcomes as filed in PubChem.
TCR act – Activators of T cell receptors: qHTS campaign; primary human leukocytes, anti-CD3, IL-2 HTRF, 48 h; Potency, µM (top dose mostly 9.22 µM), usual class: activators; 330,000 tested, under 10 active
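1) Mix primary human leukocytes, a-CD3 beads and compound. 2) Incubate 48 hr. 3) Add HTRF IL-2 reagents (a-IL-2-K, a-IL-2-d2).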
uPA surface inh – qHTS for Inhibitors of Cell Surface uPA Generation. cell surface uPA generation assay, qHTS. Potency, µM (highest dose often 38.3 µM), hits mostly inhibitors. hit rate 0.31% among 330,000. AID 540303, 2011; active = well fitted inhibition curve with a large enough effect; inconclusive = small, poorly fitted or top-dose-only effect; inactive = no such curve, though single readings can be large or run the other way; tested in mouse RAW 264.7 cells; also: nearly all actives have a fitted effect of over 55% in size
ClpP mod – qHTS Assay for Activators of ClpP | ATP-dependent Clp protease proteolytic subunit (Bacillus subtilis (strain 168)), P80244 | purified B. subtilis ClpP, FRET peptide cleavage, 20 min | hit rate 1.9% among 340,000 | AID 651965, 2013 | Potency, µM (series often up to 57.5 µM); active = well fitted falling curve with a large enough effect; inconclusive = small, poorly fitted or top-dose-only effect; inactive = no such curve, though single readings can be large or run the other way; also: the source files actives as falling curves though it sought activators and does not explain the sign; nearly all actives have a fitted effect of over 65% in size
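Purified B. subtilis ClpP, 10 microg/mL final in Tris/HCl pH8 with KCl, BSA, glycerol and Tween-20, cleaved an Abz/nitrotyrosine-quenched decapeptide. Fluorescence (ex 320, em 430) was read at 0 and 20 min at room temperature. Delta was normalized to 5.8 microM ADEP and DMSO/no-enzyme controls.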
Sfp inh – qHTS Assay for Inhibitors of Bacillus subtilis Sfp phosphopantetheinyl transferase (PPTase). Potency, µM, usual class: inhibitors. AID 1490, 2009. hit rate 3.5% among 310,000. Biochemical Sfp PPTase activity, qHTS. 4'-phosphopantetheinyl transferase ffp (Bacillus subtilis), Q9F4F7;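 also: the enzyme is Sfp with the accession as filed and its product quenches rhodamine fluorescence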
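Fluorescence-quenching assay with 15 nM Sfp, 5 uM rhodamine-CoA and 12.5 uM BHQ-2-labelled ybbR peptide in pH 7.6 Hepes/MgCl2 buffer. Enzyme was pre-incubated with compound for 15 min at room temperature. Rate was taken from the 30-min fluorescence change (525/598 nm).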
A number is an active result; 0 = inactive; ? = inconclusive; - = no result given; ! = not active in a repeat. Shown are actives, neighbours in structure and some others; about 4.2% of the full set was active somewhere. Unless noted, calls follow the shape of the dose curve; as a rule, active = well fitted curve in the direction sought with a large enough effect; inconclusive = small, poorly fitted or top-dose-only effect, or another doubt; inactive = no such curve, though single readings can be large; an effect the other way counts as inactive or inconclusive.

SMILES | TCR act | uPA surface inh | ClpP mod | Sfp inh
Cc1ccc(C)c(NC(=O)Cn2cc(S(=O)(=O)N3CCCC3)c(S(=O)(=O)N3CCCC3)c2)c1 | - | - | 0 | -
Cc1ccc(-c2nc(C(Cl)Cl)c3ccccc3n2)cc1 | 0 | 1µM | 0 | 0
COc1ccc(NC(=O)C(OC(=O)Cn2cnc3c2c(=O)n(C)c(=O)n3C)c2ccccc2)cc1Cl (stereo not drawn) | 0 | 0 | 0 | -
Cc1ccccc1CNC(=O)c1ccc2nc(C(C)C)oc2c1 | - | - | 0 | -
COc1cccc(OC)c1OCCN(C)C | 0 | 0 | 0 | 0
COc1cnc(-c2ccccn2)nc1N(C)C | 0 | 0 | - | 15.8µM
O=C(/C=C/c1ccccc1O)c1ccco1 | - | 0 | 1.58µM | 0
Cn1ccc(=S)c2ccccc21 | 0 | 0 | - | 35µM
Cc1cc(C)n(C(=O)CNC(=O)c2ccc(Cl)cc2Cl)n1 | 0 | 0 | - | 0
O=C1C=C(c2ccc3[nH]ccc3c2)C[C@@H](c2ccc(Cl)cc2)C1 | 0 | 0 | 0 | -
O=S(=O)(c1cccc(-c2cn3cc(Cl)ccc3n2)c1)N1CCOCC1 | 0 | - | 28µM | 0
C=CCc1cc(OC)ccc1OCCN(C)Cc1ccccc1 | 0 | 0 | - | 50µM
COc1ccc(Cn2nnnc2C(c2cc3ccc(OC)cc3[nH]c2=O)N2CCCCCC2)cc1 (stereo not drawn) | - | 0 | ? | 0
COc1ccc(S(=O)(=O)NCCc2csc(-c3cccc(F)c3)n2)cc1OC | - | - | 0 | -
CCOc1ccccc1CNC(=O)CN1C(=O)c2cccnc2Oc2ccc(C)cc21 | - | - | 0 | -
CCOC(=O)c1c(C)[nH]c(CCC(=O)NCc2ccc(N(C)C)cc2)c1C | - | - | 0 | -
CC(C)CCN(CCC(C)C)C(=O)Cc1c(O)c2ccccc2[nH]c1=O | 0 | 0 | 0 | 0
C=CCn1c(SCC(=O)Nc2cccc(S(N)(=O)=O)c2)nc2sc(C)c(C)c2c1=O | 0 | 0 | 0 | -
CC(=O)C[C@H]1SC[C@@H](C(C)C)N1S(=O)(=O)c1ccc(C)cc1 | - | - | 0 | -
COc1ccc(NC(=O)c2cc(Cl)ccc2Cl)c([N+](=O)[O-])c1 | 0 | 0 | 28µM | 0
CCN1CCN(CCOc2cccc(Cl)c2Cl)CC1 | 0 | 0 | 0 | 50.1µM
Cc1ccccc1Oc1nc2c(c(=O)n(C)c(=O)n2C)n1Cc1ccc(Br)cc1 | - | - | 0 | -
O=c1c2ccccc2oc2ccc(-c3ccoc3)cc12 | - | - | 0 | -
Nc1ccc(-c2nc3c(Cl)c(N)ccc3[nH]2)cc1 | 0 | 0 | 28µM | 0
Cc1c(C(=O)NCc2cccc(Cl)c2)sc2nc3n(c(=O)c12)CCC3 | - | - | 0 | -
SMILES | TCR act | uPA surface inh | ClpP mod | Sfp inh
CS(=O)(=O)Nc1ccccc1C(=O)Nc1cccc(Cl)c1 | 0 | 0 | 0 | 0
COc1ccc(OC)c(-n2c(-c3ccc(C)cc3)n[nH]c2=S)c1 | 0 | 0 | 0 | 0
COc1cccc(NC(=O)NNS(=O)(=O)c2ccc(OC)cc2OC)c1 | 0 | 0 | 0 | 0
CCc1c(C(C)S(=O)(=O)c2ccc(C)cc2)[nH]c(=O)n1-c1ccc(C)cc1 (stereo not drawn) | 0 | 0 | 0 | 56µM
Cc1cc(C)nc(Nc2ccc(N3CCCC3)cc2)n1 | 0 | 0 | 0 | 79.4µM
CC(=NNc1ccc([N+](=O)[O-])cn1)c1ccc(N)cc1 | 0 | 0 | 0 | -
O=C(NCCc1c[nH]c2ccccc12)c1ccc2[nH]c(=O)c(=O)[nH]c2c1 | 0 | 0 | 0 | 0
CN1CC2(Cc3cc([N+](=O)[O-])ccc31)C(=O)OC(C)(C)OC2=O | - | - | 0 | -
CCN(CC)c1nn2c(=O)c(C(=O)NCCc3ccccc3C)cnc2s1 | - | - | 3.98µM | -
CC1CCCN(CCCNC(=O)c2coc3nc4ccccc4nc23)C1 (stereo not drawn) | 0 | 0 | 12.6µM | 0
Cc1cc2[nH]c3c4ccccc4nc(C)c3c2cc1C | 0 | 10µM | 0 | -
CC(=O)N1CCCc2cc(S(=O)(=O)NC(C(=O)NC3CCCCC3)C(C)C)ccc21 (stereo not drawn) | 0 | 0 | 16µM | 0
O=C1N=C(N2CCOCC2)S/C1=C/c1ccc(-c2ccc(F)cc2)o1 | - | 0 | - | 0
Cc1cc2cc(CNC(=O)c3cc4ccccc4o3)ccc2n1C | - | - | - | 0
CC(=O)Oc1ccccc1C(=O)NC(C)CCc1ccccc1 (stereo not drawn) | 0 | 0 | 0 | 0
Cc1ccc(SCC(=O)NCCN2C(=O)CSC2=O)cc1C | 0 | 0 | 0 | 0
CCOc1ccccc1Cn1c(=O)oc2ccc(C)cc21 | 0 | 0 | 25µM | 0
COc1ccc(Nc2nc3ccccc3n3c(N)nnc23)cc1 | - | - | 0 | -
COC(=O)c1c(NC(=O)/C=C/c2ccco2)sc2c1CCC2 | 0 | 0 | 0 | 0
Cc1cccc(C)c1Nc1nnc(SCC(=O)c2ccc(Br)s2)s1 | 0 | 0 | 0 | 0
COc1cccc(CCNC(=O)c2ccc(Cn3c(SCc4ccccc4)nc4cccnc43)cc2)c1 | - | - | 25µM | -
COc1ccccc1CNC(=S)Nc1ccc2nc(N3CCN(C)CC3)cc(C)c2c1 | 0 | 0 | - | 56µM
CCN(CC)c1ccc(C(=S)NC2CCCCC2)cc1 | 0 | 0 | 0 | 31.6µM
CC(C)OC(=O)CSc1nc(N)c(C#N)c(-c2ccco2)c1C#N | 0 | 0 | 20µM | 56µM
O=C(/C=C/c1cccs1)N1CCN(c2ccc(O)cc2)CC1 | 0 | 0 | - | 44.7µM
SMILES | TCR act | uPA surface inh | ClpP mod | Sfp inh
Cc1ccc(NC(=O)c2cc3c([nH]c2=O)CC(C)(C)CC3=O)cc1 | - | - | 0 | -
CCOC(=O)c1c(NC(C)=O)sc2c(O)c(Br)cc(Br)c12 | 0 | 0 | 0 | 35µM
O=C(NCc1ccccn1)c1cc(-c2ccc(-c3ccccc3)cc2)nc2ccccc12 | 0 | 1.1µM | 0 | 25µM
O=C(NCc1ccco1)c1ccc2nccnc2c1 | 0 | 0 | 0 | 0
O=C(CC1(c2ccc(Cl)cc2)C2CC3CC(C2)CC1C3)NCCO (stereo not drawn) | 0 | 0 | 13µM | 0
C/C(=C\c1ccco1)C1C(C#N)=C(N)Oc2n[nH]c(-c3ccccc3)c21 (stereo not drawn) | 0 | 0 | 0 | 79µM
Cc1cc(C)c(C(N)=O)c(NCCc2ccccc2)n1 | 0 | - | 35.5µM | 0
Cc1nc(N2CCCCC2)c2c(-c3cccs3)csc2n1 | 0 | 0 | 0 | 56µM
C=CCSc1nc(-c2ccc3c(c2)OCO3)cc(C(F)(F)F)c1C#N | 0 | 0 | ? | 18µM
Cc1ccc(/C=C/C(=O)NCC2COc3ccccc3O2)o1 (stereo not drawn) | 0 | 0 | - | 6.31µM
Cc1ccc(S(=O)(=O)Nc2cccc(S(=O)(=O)Nc3ccccc3C(=O)O)c2)c(C)c1 | 0 | 0 | - | -
